According to PubChem BioAssay (EPA / NIEHS):
Active and inactive are the calls of the source. Rule for the calls: active = hit-call score of the fitted dose curve at least 0.9, where 1 is the maximum; inactive = score below 0.9.

These compounds were tested on Insulin Like Growth Factor 1 (IGF1), IGF1 (gene 3479) (assay: LTEA_HepaRG_IGF1: Life Technologies and Expression Analysis (LTEA) Assay for Insulin Like Growth Factor 1 (IGF1) using HepaRG (AID 2283506)). Details: mRNA level, 48 h; actives raise or lower the signal.
Protocol: LTEA_HepaRG is a cell based, multiplexed-readout assay that uses HepaRG, a human liver cell line, with measurements taken at 48 hours after chemical dosing on a 96-well plate.LTEA_HepaRG_IGF1 is one of 102 assay component(s) measured in the LTEA HepaRG cell culture assay. It is a marker of Cell proliferation, survival, death.Data from the assay component LTEA_HepaRG_IGF1 was analyzed into 1 endpoint. This assay endpoint, LTEA_HepaRG_IGF1, was analyzed with bidirectional fitting relative to DMSO as the negative control and baseline of activity. Using a type of inducible reporter, measures of mRNA induction for gain or loss-of-signal activity can be used to understand regulation of transcription factor activity. To generalize the intended target to other relatable targets, this assay endpoint is annotated to the growth factor intended target family, where the subfamily is insulin-like.
A total of 1060 chemcials from the ToxCast library were tested in eight-point concentration-response experiments. Cell culture and cytotoxicity assays were conducted at Thermo Fisher Scientific's Custom Services facility (Madison, WI). A single lot of human HepaRG cells (Thermo Fisher Scientific, Frederick, MD) was used for the cell culture experiments. 96-well format collagen type I coated plates of human HepaRG cells were prepared using established methods. Briefly, cryopreserved HepaRG cells were thawed, plated at a density of approximately 100,000 cells/well in HepaRG Thaw, Plate, and General Purpose media (HPRG770, Thermo Fisher Scientific), and incubated for 48 hours. 0.5% DMSO was selected as vehicle control to balance the requisite need of DMSO in HepaRG cultures to maintain differentiation (for example, baseline metabolism, proportions of hepatocytes vs. cholangiocytes), while enabling further hepatic receptor pathway activation (for example, PXR and CAR) in response to chemical exposure. 48 hours after plating, the culture medium was replaced with HepaRG Serum-Free Incudtion Media. Cells were exposed to each test chemical in duplicate and maintained in CO2 incubators for another 48 hours. Chemical plates were thawed to room temperature and 200x concentrations of treatment groups were prepared. 8-point conentration-reponse curves were made with the highest exposure at 100 uM, followed by half-log dilutions, all in 0.5% DMSO. Each test plate contained variouse controls, induction positive controls (1mM phenobarbital), cytotoxicity positive controls ([…] aflatoxin B1), vehicle controls (0.5% DMSO), and total lysis controls (0.5% DMSO). Cell morphology images were taken using an Essen IncuCyte FLR automated microscope, with six 96-well plates imaged in about 24 minutes. Images were captured and exported and JPEG files. Spent culture media was transfered to black-well plates for the LDH assay, and remaining media was sorted at -80 C for later use. Cells were treated with RLT buffer and frozen until shipped for gene expression analysis. Total RNA was isolated from the cell suspension in 75 uL of Buffer RLT (Qiagen, Germantown, MD 20874) by Quintiles/Expression Analysis (Durham, NC) using a custom isolation procedure. Total RNA from each plate well was transferred to a preamplification plate. Fluidigm's 96.96 Dynamic ArrayTM (Fluidigm, Amsterdam, the Netherlands) technology was used for gene expression analyses by quantitative reverse transcription polymerase chain reaction (qRT-PCR, performed by Quintiles/Expression Analysis, Durham, NC)89. Standard TaqManTM Assays (Applied Biosystems/ThermoFisher Scientific, Foster City, CA) were used to assess the expression of 93 genes selected based on their selectivity and sensitivity to important hepatic receptors known to be modulated by environmental chemicals; importance in human hepatocyte functionality; and hepatotoxicity. […]

SMILES | outcome | AC50
Clc1cccc(Cl)c1 | inactive | –
Oc1c(Cl)cc(Cl)cc1Cl | inactive | –
CCCCCCCCCCCCc1cccc(S(=O)(=O)O)c1 | inactive | –
CN(C)C(=S)S | inactive | –
CC(C)O.CC(C)O.OCCN(CCO)CCO.OCCN(CCO)CCO.[Ti] | inactive | –
O=C(N[C@H]1CN2CCC1CC2)c1ccc2c(c1)OCCO2 | inactive | –
Oc1cc(Cl)c(Cl)cc1Cl | inactive | –
CC(C)(C)c1ccccc1O | inactive | –
Clc1cccc(Cl)c1Cl | inactive | –
Cc1cc(C)cc(C)c1 | inactive | –
O=C(O)C1(c2ccc3c(c2)OC[C@H](Cc2ccc(-c4ccccc4)cc2)[C@H]3O)CCCC1 | – | 15.8 µM (active)
N#Cc1cccnc1 | inactive | –
OCCN(CCO)CCO | inactive | –
COc1ccccc1N | inactive | –
